Test results: the OligoGym collection

Target: ZDHHC20
Experiment: pooled miR-30 sensor sort-seq; sequence = guide strand
Conditions: shRNA
Note: reference of the scale not given here.

Sequence | sensor-assay potency score (higher = more potent)
TCTTGTTGTCTTTCTTGGCTGA | 0.533
TTGTTGTTCTATTTTTTCCAAC | -1.28
TTATAAAGTACTCTAAAACTGT | -0.589
TTGTAACAGAAGCTTGTTCTGG | -0.283
TTGGACAAGTAGAACTCTTTGG | -0.323
TATAGATAGGTAAAGCTCTTGC | -0.117
TTCAGCTCCATTCTCCAGCCAC | -0.374

Target: ZDHHC24
Experiment: as above
Conditions: shRNA

Sequence | sensor-assay potency score (higher = more potent)
TTGCCGAAGCCCACGCAGCGGC | -1.27
TGCCAGAGACACTCTGCCTGTG | -0.683
TCTGCCTGTGAGCAACATGAGC | -1.73
TTGAGCAGCTGGAAGGCGGCCA | -0.092
CCTGTGAGCAACATGAGCCAGG | -2.43
TAGCAGTAAGCCCAGCCCTGGC | -1.6
TGAAGCAGCAGGCACAGGAAGG | -1.8
TCCCATGGAAGAGCAGCCCAGC | -1.99
TGTGAGCAACATGAGCCAGGGA | -0.189
TAGTTGCCGAAGCCCACGCAGC | -1.53
TGAGCAACATGAGCCAGGGAAG | -1.75
AGACACTCTGCCTGTGAGCAAC | -2.01
